In ChEMBL document CHEMBL3433997, “St. Jude Leishmania screening dataset” (2016):

Assays:
Format in all cases: functional
[1] = molecular target: Solute carrier family 2, facilitated glucose transporter member 1 (Homo sapiens) (UniProt P11166); experiment: ST_JUDE_LEISH: Cytotoxicity at 2uM final concentration against transgenic Leishmania Mexicana promastigotes LmGLUT1 that are glucose transport deficient and complemented with the human glucose transporter GLUT1. Activity is measured by DNA content using SYBR green in vitro
[2] = molecular target: Hexose transporter 1 (Plasmodium falciparum) (UniProt O97467); experiment: ST_JUDE_LEISH: Cytotoxicity at 2uM final concentration against transgenic Leishmania Mexicana promastigotes LmPfHT that are glucose transport deficient and complemented with the Plasmodium falciparum hexose transporter. Activity is measured by DNA content using SYBR green in vitro
[3] = molecular target: Glucose transporter (Leishmania mexicana) (UniProt O61059); experiment: ST_JUDE_LEISH: Cytotoxicity at 2uM final concentration against transgenic Leishmania Mexicana promastigotes LmGT2 that are glucose transport deficient and complemented with the L. Mexicana glucose transporter 2. Activity is measured by DNA content using SYBR green in vitro

Sequence of Solute carrier family 2, facilitated glucose transporter member 1 (Homo sapiens) (P11166 whole entry): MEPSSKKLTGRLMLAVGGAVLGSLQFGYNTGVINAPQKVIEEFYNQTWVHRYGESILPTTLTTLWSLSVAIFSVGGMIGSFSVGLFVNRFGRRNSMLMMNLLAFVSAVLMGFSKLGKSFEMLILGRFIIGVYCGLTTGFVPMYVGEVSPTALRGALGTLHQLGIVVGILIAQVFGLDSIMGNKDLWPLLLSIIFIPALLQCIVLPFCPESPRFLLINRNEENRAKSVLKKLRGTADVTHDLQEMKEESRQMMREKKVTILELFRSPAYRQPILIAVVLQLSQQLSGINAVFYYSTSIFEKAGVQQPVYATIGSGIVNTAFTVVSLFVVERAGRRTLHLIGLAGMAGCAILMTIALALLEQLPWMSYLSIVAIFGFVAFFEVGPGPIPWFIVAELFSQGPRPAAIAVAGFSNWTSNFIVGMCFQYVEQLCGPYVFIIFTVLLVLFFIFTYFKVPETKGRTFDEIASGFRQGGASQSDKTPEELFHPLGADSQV

SMILES | inhibition [1] [%] | inhibition [2] [%] | inhibition [3] [%]
N#Cc1ccc(CN2CCCN(Cc3cccc(NC(=O)c4ccc(Cl)c(Cl)c4)c3)CC2)cc1 | 9.73 | 7.09 | 9.89
CN(C)CCNCc1cccc(-c2ccc3c(Nc4ccc(F)cc4Cl)ccnc3c2)c1 | 3.59 | 3.29 | 5.03
COc1ccc2nccc([C@@H](O)CN3CCC(NCc4cc5ccccn5n4)CC3)c2c1 | 4.35 | 4.49 | 4.75
CC(C)N1CCN(c2ccc(OCCCN3CCN(c4cccc(Cl)c4Cl)CC3)c(C(F)(F)F)c2)CC1 | 2.24 | 1.13 | -0.82
Cc1ccc(O)cc1Nc1ccnc2cc(-c3ccccc3)ccc12 | 7.87 | 8.41 | 7.72
O=[N+]([O-])c1cccc(NC(=S)N2CCCN(Cc3ccc(C(F)(F)F)cc3)CC2)c1 | 2.92 | 4.79 | 3.25
Cc1ccnc2nc(C(=O)Nc3cc(C(F)(F)F)ccc3N3CCCCC3)nn12 | 1.48 | 2.09 | 1.77
